Among the test systems are T-47D breast; BT-549 breast; SW-620 colon; MCF7 breast; HCT-116 colon; HCC-2998 colon; KM12 colon; MDA-MB-435 melanoma.
Test in all cases: NCI-60 one-dose screen, 48 h (100 = growth as untreated, 0 = no growth, -100 = all killed)
Holding throughout (details): 10 µM unless noted

About 83,000 compounds went through this panel and 20% of them were active in at least one assay; those are over-represented in the sample as a whole.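 Interpretation: 100, growth as untreated; towards 0, rising growth inhibition; 0, no net growth; 0 to -100, cell death. Compounds scoring below 10 were considered active.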 Values without a mark were called inactive. The source made the active and inactive calls.

Take `Nc1ccccc1C#C/C=C\C#Cc1cccc(O)c1`: the growth in the experiment on T-47D breast is 55.2%; in the experiment on BT-549 breast, 44.8%; in the experiment on SW-620 colon it was 32.4%; in the experiment with MCF7 breast, 35.9%; in the experiment on HCT-116 colon, 42.3%; in the experiment on HCC-2998 colon, 41.3%. The growth with KM12 colon is 27.9%.
For `O=c1[nH]c(CN2CCN(c3ccccc3F)CC2)nc2sc3c(c12)CCC3`, the growth with T-47D breast was 99.1%; in the experiment on BT-549 breast, 98.8%; in the experiment on MDA-MB-435 melanoma, 118%; in the experiment on MCF7 breast, 107%; in the experiment on HCT-116 colon, 105%; with HCC-2998 colon, 117%. Further, the growth in the experiment on KM12 colon is 106%.
`COc1ccc(C2CC(c3cccs3)=NN2c2ccc(S(=O)(=O)NC(=O)NCc3cccc(OC)c3)cc2)cc1` (centres undefined): the growth was 85.7% in the experiment with T-47D breast; 116% in the experiment with BT-549 breast; 107% with SW-620 colon; 99% in the experiment on MCF7 breast; 98.8% with HCT-116 colon; 111% in the experiment on HCC-2998 colon. Besides, the growth in the experiment on KM12 colon was 98.5%.
For `COc1cc(-c2csc(NC(=O)c3cc(C(F)(F)F)cc(C(F)(F)F)c3)n2)cc(OC)c1OC`, the growth was -15.9% (active) with T-47D breast; 18.7% with BT-549 breast; 28.6% in the experiment on MDA-MB-435 melanoma; 18.4% with MCF7 breast; 14.4% with HCT-116 colon; 31% in the experiment on HCC-2998 colon. Further, the growth with KM12 colon is 22.1%.
In the case of `CCn1cc(C(=O)O)c(=O)c2cc(F)c(N3CCN(S(=O)(=O)c4ccc(Cl)cc4Cl)CC3)cc21`, the growth in the experiment on T-47D breast was 1.7% (active); in the experiment on BT-549 breast it was -4.59% (active); in the experiment with SW-620 colon it was 16.4%; in the experiment with MCF7 breast, 89.2%; with HCT-116 colon, 6.37% (active); in the experiment with HCC-2998 colon it was 30.6%. Further, the growth in the experiment with KM12 colon was 9.4% (active).
Consider `CCCCCC(=O)OCc1ccccc1`, for which the growth in the experiment on T-47D breast was 95.2%; with BT-549 breast, 84.5%; in the experiment with MDA-MB-435 melanoma it was 96.3%; with HCT-116 colon, 93.8%; with HCC-2998 colon, 96.9%; in the experiment with KM12 colon, 98.1%.
With `C/C(=N\NC(=O)CC#N)c1cc2cc(Cl)ccc2o1`, the growth in the experiment on T-47D breast was 78.4%; in the experiment with BT-549 breast, 125%; with MDA-MB-435 melanoma it was 106%; in the experiment on MCF7 breast it was 72.2%; with HCT-116 colon it was 107%; in the experiment on KM12 colon, 98.9%.
Regarding `COc1ccc(NC(=O)CSc2nc3ccc(Cl)cc3c(=O)n2-c2ccccc2C(F)(F)F)c(OC)c1OC`, the growth was 61.9% in the experiment on T-47D breast; 72.8% in the experiment on BT-549 breast; 92.3% in the experiment with MDA-MB-435 melanoma; 78.9% with MCF7 breast; 70.1% in the experiment on HCT-116 colon; 99% in the experiment with HCC-2998 colon. Further, the growth in the experiment on KM12 colon was 95.7%.
Consider `COc1cc(NCCN=C(N)NC(N)=NC(C)C)c2ncccc2c1`, for which the growth in the experiment on T-47D breast is -5.22% (active); in the experiment with BT-549 breast it was 52.4%; with SW-620 colon, 88.4%; in the experiment with MCF7 breast, -55.7% (active); in the experiment on HCT-116 colon it was 28.1%; in the experiment on HCC-2998 colon, 82.9%. Moreover, the growth in the experiment with KM12 colon is 29.9%.
On to `CCCCCCCN(CCCCCCC)C(=N)c1ccc(OC)c2ccccc12`, for which the growth was -72.9% (active) with T-47D breast; -7.55% (active) in the experiment with BT-549 breast; -89.1% (active) in the experiment on SW-620 colon; -74.4% (active) with MCF7 breast; -86.7% (active) in the experiment on HCT-116 colon; -92.5% (active) in the experiment with HCC-2998 colon. The growth in the experiment with KM12 colon is -84.3% (active).
For the molecule `CN(C)C/C=C/C(=O)Nc1cc2c(Nc3cccc(Cl)c3F)ncnc2cc1OCCOC(F)F`, the growth was -4.28% (active) in the experiment with T-47D breast; 41% in the experiment with BT-549 breast; 15.4% in the experiment with MDA-MB-435 melanoma; 35.1% with MCF7 breast; 25.7% with HCT-116 colon; 68.3% in the experiment with HCC-2998 colon. For the same molecule, in the experiment on KM12 colon, the growth was 80.7%.
With `CC/C=C\C/C=C\C[C@H]1C/C=C2/C(=O)C=C[C@H]2C/C=C\CCC(=O)O1`, the growth in the experiment with T-47D breast was 12.9%; in the experiment with BT-549 breast it was -7.41% (active); in the experiment on SW-620 colon it was -4.82% (active); in the experiment on MCF7 breast, 20%; in the experiment with HCT-116 colon, -63.4% (active); in the experiment on HCC-2998 colon it was -59.2% (active). In addition, the growth in the experiment on KM12 colon was -34.5% (active).
As to `COc1ccc(S(=O)(=O)N2CCN(c3cc4c(cc3F)c(=O)c(C(=O)O)cn4C3CC3)CC2)c(OC)c1`, the growth in the experiment on T-47D breast is 75%; in the experiment on BT-549 breast it was 95%; in the experiment on MDA-MB-435 melanoma, 97.7%; with MCF7 breast, 98.4%; in the experiment on HCT-116 colon, 102%; with KM12 colon, 91.1%.
`COC(=O)C(CC(=O)c1ccc(-c2ccccc2)cc1)c1ccccc1` (centres undefined): the growth is 51.9% in the experiment with T-47D breast; 71.2% in the experiment on BT-549 breast; 5.69% (active) in the experiment on MDA-MB-435 melanoma; 16.2% in the experiment on MCF7 breast; 23.5% in the experiment on HCT-116 colon; 96.5% in the experiment with HCC-2998 colon. Further, the growth in the experiment on KM12 colon was 55.6%.
Take `CC(C)(C)c1cn2cccc(C(=O)N3CCN(CC(=O)Nc4ccc(Cl)cc4C(=O)c4ccccc4Cl)CC3)c2n1`: the growth in the experiment on T-47D breast was 31.8%; with BT-549 breast, -15.1% (active); in the experiment on MDA-MB-435 melanoma it was 63.4%; with MCF7 breast it was 43.8%; in the experiment on HCT-116 colon, 33.3%; in the experiment with KM12 colon, 54.2%.
Turning to `COc1ccc(C(=O)N2CCN(C(=O)c3cc(OC)c(OC)c(OC)c3)CC2)cc1OCCCCOc1cc2c(cc1OC)C(=O)N1CCC[C@H]1C=N2`, the growth in the experiment with T-47D breast is 85.4%; in the experiment on BT-549 breast, 115%; in the experiment on MDA-MB-435 melanoma, 108%; with MCF7 breast it was 98.8%; in the experiment with HCT-116 colon it was 101%; in the experiment on KM12 colon it was 129%.
Take `Cc1cnc(NC(=O)C(Cc2ccccc2)NC(=O)c2ccccc2)s1` (centres undefined): the growth in the experiment on T-47D breast is 87.3%; with BT-549 breast, 88.4%; in the experiment with MDA-MB-435 melanoma, 13.2%; with MCF7 breast, 46.2%; in the experiment with HCT-116 colon, 49.7%; with HCC-2998 colon it was 73.3%. Further, in the experiment with KM12 colon, the growth was 60.2%.

Source of the values: PubChem BioAssay (NCI).
